# HSF1 activator: HSF-1 activators, primary screen, NIH3T3-HGL cells, MG132 stress, luminescence, single point; actives 1.7% (n = 300,000); activation, % at 9 µM; NIH3T3-HGL HSF-1 luciferase reporter, 8 h; 100% = twice DMSO control signal;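 active = mean replicate activation of at least 50% with a set share of replicates each reaching 50%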;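 also: 0% = median of the neutral control wells and 100% = twice that signal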
# HSF1 inhib: HSF1 inhibitors in luciferase reporter cells, primary screen, cell-based, NIH3T3, luminescence. activity change, negative = inhibition, % at 7.5 µM (by protocol). NIH3T3-HGL HSE-luciferase, MG132-induced, luminescence 8 h; stronger effect = lower value. AID 2098, 2009. actives 0.77% (n = 300,000);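 active = more than half of replicate wells show activity change below -50%, luminescence cut by over half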;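 also: luciferase reports HSF-1 transcriptional activity via heat shock element; 0% = median of DMSO wells and -100% = zero luminescence signal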
# Wnt bcat act: Wnt/beta-catenin pathway activators, primary screen, cell-based, plate reader, single point; activation, % at 9.35 µM; actives 1.2% (n = 300,000); AID 743398, 2014; Wnt/beta-catenin reporter cell assay, activator; in the data active = activation above about 30%, passing the limit was not always enough;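 also: 0% = neutral control wells and 100% = positive control wells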
# MITF TRPM1 HTS: activators of MITF-driven TRPM1 promoter reporter, primary screen, cell-based, SK-MEL-5, luciferase, single point; activation, % at 12.5 µM; SK-MEL-5 TRPM1-promoter luciferase, 24 h; % of positive control, neutral wells = 0; actives 0.75% (n = 300,000); AID 588334, 2011;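 active = mean activation of at least 80% with every replicate also reaching 80%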;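 also: 0% = neutral control wells and 100% = parthenolide positive control wells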
# esBAF inh: Bmi1 luciferase reporter increase in mESCs, primary screen, esBAF inhibitor project, mouse ES cells, Bmi1 luciferase knock-in, single point | reporter increase, % at 12.5 µM | AID 602393, 2012 | actives 2% (n = 350,000) | 24 h; 100% = twice the neutral-well signal; in the data active = activation above about 40%;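 also: 0% = median of the plate's neutral control wells and 100% = double that signal; a rise in the Bmi1 reporter signal indicates esBAF inhibition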
# * hit, by the source's call; u = inconclusive; x = not tested or not shown. Sampled rows, rich in hits. Any-hit rate of the full collection: about 3.9%.
SMILES,HSF1 activator,HSF1 inhib,Wnt bcat act,MITF TRPM1 HTS,esBAF inh
Cc1ccc([N+](=O)[O-])cc1N=Nc1c(-c2ccc([N+](=O)[O-])cc2)[nH]n(C(N)=S)c1=O,56*,19,x,-61,-47
CC1CCN(c2ncnc3c2cnn3-c2ccccc2)CC1,57*,35,u,60,16
COc1cc(/C=N/N=C(N)N)ccc1OCc1ccccc1Cl,55*,17,-1,7,x
CC(C)[C@H](Nc1nc(-c2ccccc2)nc2c1oc1ccccc12)C(=O)O,-65,-55*,x,-17,-5
Cc1ccc(S(=O)(=O)N(C)C[C@H]2OCCCC[C@@H](C)Oc3ccc(NC(=O)Nc4ccc(F)cc4)cc3C(=O)N([C@H](C)CO)C[C@H]2C)cc1,x,x,x,x,1
O=C(NCc1ccccn1)c1ccc(Cl)s1,0,-8,3,29,3
CCOc1ccc(/C=C2/SC(=S)N(CCC(=O)Nc3ccc(C(=O)O)cc3)C2=O)cc1,4,-1,6,55,-37
COc1cccc(C(=O)c2c(C)c(CCC#N)n3ccccc23)c1OC,180*,120,-2,-1,x
CC1CCc2c(nc3sc4c(c3c2N)CCCC4)C1 (centres undefined),41,12,25,39,30
COc1ccc(NC(=O)c2cccnc2SC)cc1OC,4,2,35*,15,1
CCOc1cc(CNCC2CCCN2CC)cc(Cl)c1OC (centres undefined),-81,-74*,0,7,-1
CO[C@@H]1CN(C)C(=O)c2cc(NC(C)=O)ccc2OC[C@@H](C)N(C(=O)c2cnccn2)C[C@H]1C,x,x,x,x,-6
Cc1ccc(NC(=O)CNC(=O)COc2ccccc2)nc1,-1,11,-1,-3,-7
COc1ccc(Cn2c(-c3ccco3)nc3oc4cc(OC)ccc4c(=O)c3c2=O)cc1,11,12,24,69,u
C=CCn1c(=O)c(C(=O)Nc2ccccc2C)c(O)c2ccccc21,75*,32,6,44,61*
Clc1ccc(CSc2ccc(-c3ccco3)nn2)cc1,u,42,13,65,x
CCCNC(=O)NC[C@@H]1[C@@H](c2ccc(C3=CCCC3)cc2)[C@@H](CO)N1C(C)=O,x,x,x,x,3
Cc1noc(C)c1COc1ccc(C(=O)OCC(=O)Nc2c(C)n(C)n(-c3ccccc3)c2=O)cc1,-62,-56*,1,-2,x
Cc1sc2ncnc(SCC(=O)c3cccs3)c2c1C,13,3,38*,34,60*
CC(C)NC(=O)Nc1ccc2c(c1)C(=O)N([C@@H](C)CO)C[C@H](C)[C@@H](CN(C)S(C)(=O)=O)OCCCC[C@@H](C)O2,x,x,x,x,-2
Cc1cccc(C=CC(=O)c2ccccc2)c1,x,x,7,49,71*
C/C(CC(=O)Nc1ccc2c(c1)OCCO2)=N\NC(=O)c1ccccn1,49,18,5,6,52*
CO[C@@H](C(=O)N(C)C[C@H]1OCc2ccccc2-c2ccccc2C(=O)N([C@@H](C)CO)C[C@@H]1C)c1ccccc1,x,x,x,x,6
CN(C)c1ccc(N=Nc2cccc(F)c2)cc1,-2,6,52*,49,-8
CCn1c(-c2ccccc2)csc1=Nc1ccc(O)cc1,15,-7,66*,60,x
SMILES,HSF1 activator,HSF1 inhib,Wnt bcat act,MITF TRPM1 HTS,esBAF inh
O=C(Nc1cccn2ncnc12)c1ccc(Cl)cc1,2,-4,6,29,15
COc1ccc(-c2cc(C(=O)N3CCCC3)no2)cc1,24,-1,29,-16,x
CC(=O)NCCn1ccc2ccccc21,60*,22,x,-3,3
O=C(O)c1cccc(N/N=C/c2cccc3ccccc23)c1,-13,-2,-1,-80,-53
COc1ccc(OC)c2c1C(=O)C(Cl)=C(Cl)C2=O,-71,-70*,-13,x,x
COc1ccc(/C=N/NC(=O)c2cc(C)oc2C)cc1OC,21,-2,0,18,-2
COCC(=O)N1C[C@H](C)[C@H](OC)CN(C)C(=O)c2cc(NC(=O)c3ccc(OC)cc3)ccc2OC[C@H]1C,x,x,x,x,2
Cn1c(CSc2nc3ccccc3s2)n[nH]c1=S,-9,-4,0,x,-20
O=C(C[C@@H]1C[C@H]2c3cc(NC(=O)Nc4ccccc4)ccc3O[C@H]2[C@@H](CO)O1)NCC1CC1,x,x,x,x,3
N/C(=N\OC(=O)c1ccc(Cl)cc1)c1ccn[nH]1,14,-7,49*,u,-27
O=C(O)Cn1nnc2ccccc21,-5,3,2,8,x
C[C@H](CO)N1C[C@H](C)[C@H](CN(C)C)Oc2cc(C#C[C@@H](C)O)ccc2S1(=O)=O,x,x,x,x,-1
Cc1noc(C)c1NC(=O)N(C)C[C@@H]1Oc2ccc(N(C)C)cc2C(=O)N([C@@H](C)CO)C[C@H]1C,x,x,x,x,-1
O=C(NCC1CC1)[C@H]1[C@H](CO)[C@H]2Cn3c(ccc(/C=C/c4ccccc4)c3=O)[C@@H]1N2C(=O)C1CC1,x,x,x,x,3
CSc1ncccc1C(=O)OCc1ccc([N+](=O)[O-])cc1,15,11,-4,14,-4
O=C(O)CCCNC(=O)CCCNC(=O)C(c1ccccc1)c1ccccc1,-73,-64*,-2,-13,x
C[C@@H]1CN([C@H](C)CO)C(=O)c2cc(-c3ccc(F)cc3)cnc2O[C@@H]1CN(C)C(=O)Cc1ccccc1,x,x,x,x,-11
COc1ccccc1NC(=O)N[C@@H]1CC[C@@H](CCNS(=O)(=O)c2ccc(F)cc2)O[C@H]1CO,x,x,x,x,1
O=C(Cn1nnc2ccccc21)Nc1ccc([N+](=O)[O-])cc1,13,2,4,-6,x
CSc1ccc(CNc2ccc(C)cc2)cc1,-3,-6,x,59,55*
O=C(N/N=C/c1ccc(N2CCCCC2)o1)C(O)(c1ccccc1)c1ccccc1,66*,38,x,x,x
FC(F)Oc1ccc(NC(=S)NC23CC4CC(CC(C4)C2)C3)cc1,7,-2,-1,4,50*

# Bioassay records (PubChem BioAssay)
